For twelve compounds, activity, negative = inhibition, Potency and Z-AUC results are on record in PubChem BioAssay (NCATS).

Results filed as inconclusive are left out. Calls of active or inactive are those of the source. Unless noted, the call rests on the fitted dose curve; in most records, active means well fitted inhibition curve with a large enough effect; inconclusive means small, poorly fitted or top-dose-only effect; inactive means flat fitted curve, though single readings scatter.

A short description of test [1]: qHTS profiling for inhibitors of Plasmodium falciparum proliferation (AID 504749). Further: nearly all actives have a fitted effect of over 60% in size. Further: potency means the concentration at half of the fitted maximal effect.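 On activity, negative = inhibition: 0% = DMSO vehicle and full inhibition = artemisinin control.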 Particulars: P. falciparum in erythrocytes, SYBR Green DNA, 72 h. The gist of the method:
(§1)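 Parasite proliferation within erythrocytes, 72 h exposure. Endpoint: SYBR Green I fluorescence after overnight lysis at room temperature. Controls: 0.29 uM artemisinin, DMSO.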
Background: qHTS replaces the single test concentration by a dilution series.

In the next test the test system is 3D7. Described as above. The following applies: P. falciparum in erythrocytes, SYBR Green DNA, 72 h; series mostly up to 28.7 µM. In a few lines: as §1
For the next test, the system named is 7G8. The test is described as above. Particulars: P. falciparum in erythrocytes, SYBR Green DNA, 72 h; series mostly up to 28.7 µM. The gist of the method:
as §1

Another test relates to AA1029. The description is as above. Particulars: P. falciparum in erythrocytes, SYBR Green DNA, 72 h; series mostly up to 28.7 µM. The gist of the method: as §1
The subject of the next test is AS120. The description is as above. Particulars: P. falciparum in erythrocytes, SYBR Green DNA, 72 h; series mostly up to 28.7 µM. The gist of the method: as §1
For a further test, the system named is ATS189. The description is as above. The following applies: P. falciparum in erythrocytes, SYBR Green DNA, 72 h; series mostly up to 28.7 µM. In a few lines:
as §1

Another test concerns ATS95. The description is as above. Particulars: P. falciparum in erythrocytes, SYBR Green DNA, 72 h; series mostly up to 28.7 µM. In a few lines:
as §1

The subject of another test is C2A. Described as above. The following applies: P. falciparum in erythrocytes, SYBR Green DNA, 72 h; series mostly up to 28.7 µM. The gist of the method: as §1
For the next test, the system named is CP185. The description is as above. Particulars: P. falciparum in erythrocytes, SYBR Green DNA, 72 h; series mostly up to 28.7 µM. In a few lines: as §1
The next test concerns CP191. Described as above. The following applies: P. falciparum in erythrocytes, SYBR Green DNA, 72 h; series mostly up to 28.7 µM. In a few lines: as §1
The subject of a further test is CP192. The test is described as above. The following applies: P. falciparum in erythrocytes, SYBR Green DNA, 72 h; series mostly up to 28.7 µM. The gist of the method: as §1
The next test concerns CP194. The test is described as above. The following applies: P. falciparum in erythrocytes, SYBR Green DNA, 72 h; series mostly up to 28.7 µM. In a few lines: as §1
The test system of a further test is CP201. Described as above. Particulars: P. falciparum in erythrocytes, SYBR Green DNA, 72 h; series mostly up to 28.7 µM. In a few lines:
as §1

A further test relates to CP203. The test is described as above. The following applies: P. falciparum in erythrocytes, SYBR Green DNA, 72 h; series mostly up to 28.7 µM. The gist of the method:
as §1

A further test has as its system CP211. The test is described as above. Particulars: P. falciparum in erythrocytes, SYBR Green DNA, 72 h; series mostly up to 28.7 µM. In a few lines:
as §1

A further test has as its system CP215. The description is as above. The following applies: P. falciparum in erythrocytes, SYBR Green DNA, 72 h; series mostly up to 28.7 µM. The gist of the method: as §1
A further test concerns CP217. The test is described as above. Particulars: P. falciparum in erythrocytes, SYBR Green DNA, 72 h; series mostly up to 28.7 µM. In a few lines:
as §1

Another test relates to CP237. The test is described as above. Particulars: P. falciparum in erythrocytes, SYBR Green DNA, 72 h; series mostly up to 28.7 µM. In a few lines: as §1
Test [2] is described as follows: qHTS drug screen for cell cycle checkpoint inhibitors in PARPi-resistant BRCA-mutant ovarian cancer cell lines. (AID 1963452; calls by dose curve). The following applies: PEO1/OlaR viability, CellTiter-Glo luminescence, 96 h, stronger effect = lower value. The gist of the method:
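PEO1, PEO4 and PEO1/OlaR ovarian cancer cells, 600 per well, exposed 96 h at 37C to a dilution series. Viability read by CellTiter-Glo luminescence, normalized to DMSO and empty wells; activity summarized as Z-AUC.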

[3] abbreviates: at 28.7 µM (top of the series), parasite line A.
Setting [4] is: at 28.7 µM (top of the series), parasite line B.

For `CCCCOc1ccc(OCCCN2CCOCC2)cc1`, the activity, negative = inhibition in [1] (at 12.8 µM (top of the series), parasite line A) is 9.41% (inactive); in test [1] (at 12.8 µM (top of the series), parasite line B) it was 8.45% (inactive). Moreover, the Potency entry with 3D7, with 7G8, with AA1029, in the test on AS120, in the test on ATS189 and in the test with ATS95 was “inactive” throughout. Also, the Potency entry in the test with C2A, in the test on CP185, in the test on CP191, in the test with CP192, in the test on CP194 and with CP201 was “inactive” in each case. Also, the Potency result in the test with CP203, with CP211, with CP215, in the test on CP217 and in the test on CP237 was “inactive” in each case.
With `CC[C@H](C)C(=O)O[C@H]1CCC=C2C=C[C@H](C)[C@H](CC[C@@H]3C[C@@H](O)CC(=O)O3)[C@H]21`, the Z-AUC in test [2] is 1.25 (inactive); in test [2] (measured here: PEO1 parental Z-AUC), 1.13; in test [2] (measured here: PEO4 Z-AUC), 1.15.
As for `O=C(CCN1CCC(c2ccccc2)C1)c1ccc2c(c1)OCCO2` (stereo not given), the activity, negative = inhibition is 10.2% (inactive) in test [1] (setting [3]) and 1.82% (inactive) in [1] (setting [4]). Besides, the Potency entry in the test with 3D7, in the test on 7G8, in the test with AA1029, with AS120, in the test with ATS189 and in the test on ATS95 was “inactive” throughout. The Potency result in the test with C2A, in the test with CP185, in the test with CP191, in the test on CP192, in the test on CP194 and with CP201 was “inactive” each time. Also, the Potency entry in the test on CP203, in the test with CP211, in the test on CP215, in the test with CP217 and in the test with CP237 was “inactive” in each case.
Turning to `O=C(O)c1cc2cc(Cc3cccnc3)ccc2o1`, the activity, negative = inhibition in [1] (setting [3]) is 9.24% (inactive); in test [1] (setting [4]), 5.6% (inactive). For the same compound, the Potency result in the test on 3D7, in the test with 7G8, in the test on AA1029, with AS120, in the test with ATS189 and in the test with ATS95 was “inactive” in each case. Further, the Potency result in the test with C2A, in the test with CP185, in the test on CP191, in the test on CP192, in the test on CP194 and in the test on CP201 was “inactive” in each case. Further, the Potency result in the test with CP203, with CP211, in the test with CP215, in the test with CP217 and with CP237 was “inactive” in each case.
In the case of `CN1C2CCC1CC(OC(=O)c1c[nH]c3ccccc13)C2` (stereo not given), the activity, negative = inhibition in test [1] (setting [3]) was 9.99% (inactive); in [1] (setting [4]) it was 3.24% (inactive). Moreover, the Potency result in the test with 3D7, in the test with AA1029, with AS120, in the test on ATS189, in the test on ATS95 and in the test with C2A was “inactive” each time. For the same compound, the Potency entry in the test with CP185, with CP191, with CP192, in the test on CP194, in the test with CP201 and in the test with CP203 was “inactive” throughout. Besides, the Potency entry in the test with CP211, in the test with CP215, in the test with CP217 and in the test with CP237 was “inactive” in each case. For the same compound, in the test on 7G8, the Potency is 10 µM (active).
As for `COc1ccc(/C=C/C(=O)c2ccc(OC)cc2OC)cc1`, the Potency in test [1] (parasite line A) was 3.16 µM (active); in test [1] (parasite line B) it was 8.91 µM (active); with 3D7, 10 µM (active); with 7G8 it was 5.01 µM (active); with AA1029, 6.31 µM (active); with AS120 it was 8.91 µM (active). Besides, the Potency in the test on ATS189 was 5.62 µM (active); with ATS95 it was 11.2 µM (active); in the test on C2A it was 11.2 µM (active); in the test on CP185 it was 8.91 µM (active); in the test on CP191, 3.16 µM (active); in the test on CP192, 13.5 µM (active). Moreover, the Potency was 12 µM (active) with CP194; 8.49 µM (active) in the test with CP201; 13.5 µM (active) in the test with CP203; 6.75 µM (active) with CP211; 6.75 µM (active) with CP215; 5.01 µM (active) with CP217. In addition, the Potency in the test on CP237 was 11.2 µM (active).
In the case of `CC1(C)CCC(NC(=O)[C@@H](N)CCC(=O)O)CC1`, the activity, negative = inhibition is 2.48% (inactive) in test [1] (setting [3]) and 10.3% (inactive) in test [1] (setting [4]). For the same compound, the Potency result in the test with 3D7, with 7G8, in the test on AA1029, in the test with AS120, in the test on ATS189 and with ATS95 was “inactive” throughout. Further, the Potency result in the test on C2A, in the test on CP185, with CP191, in the test on CP192, with CP194 and in the test with CP201 was “inactive” each time. The Potency result in the test on CP211, with CP215, with CP217 and with CP237 was “inactive” throughout.
In the case of `CCCn1c(=O)[nH]c(=O)c2[nH]cnc21`, the activity, negative = inhibition in [1] (setting [3]) is -4.05% (inactive); in test [1] (setting [4]), 5.13% (inactive). The Potency entry in the test with 3D7, with 7G8, with AA1029, in the test on AS120, in the test on ATS189 and in the test with ATS95 was “inactive” throughout. Moreover, the Potency result with C2A, with CP185, in the test with CP191, in the test on CP192, in the test on CP194 and in the test with CP201 was “inactive” throughout. Besides, the Potency result with CP203, with CP211, in the test on CP215, in the test with CP217 and with CP237 was “inactive” in each case.
With `N[C@@H](Cc1cnc[nH]1)C(=O)O`, the activity, negative = inhibition in [1] (setting [3]) is 3.46% (inactive); in [1] (setting [4]), 9.36% (inactive). The Potency result with 3D7, in the test with 7G8, in the test on AA1029, with AS120, with ATS189 and with ATS95 was “inactive” in each case. The Potency result with C2A, in the test with CP185, in the test on CP191, in the test on CP192, in the test on CP194 and in the test with CP201 was “inactive” each time. The Potency result in the test on CP203, in the test on CP211, with CP215, with CP217 and with CP237 was “inactive” throughout.
Regarding `N[C@H](CO)C(=O)O`, the values for the activity, negative = inhibition in test [1] (setting [3]) and in test [1] (setting [4]) were -0.225% (inactive) and -23.4% (inactive), respectively. The Potency entry in the test on 3D7, in the test on 7G8, in the test on AA1029, in the test on AS120, with ATS189 and in the test with ATS95 was “inactive” each time. Besides, the Potency result in the test on C2A, in the test on CP185, with CP191, with CP192, with CP194 and with CP201 was “inactive” throughout. The Potency result with CP203, in the test with CP211, in the test on CP217 and in the test with CP237 was “inactive” in each case.
As for `Nc1cc(Cl)c(NC2=NCCN2)c(Cl)c1`, the activity, negative = inhibition in test [1] (setting [3]) is 18.9% (inactive); in [1] (setting [4]), 15.3% (inactive). The Potency entry in the test on 3D7, in the test on 7G8, in the test on AA1029, with AS120, in the test with ATS189 and with ATS95 was “inactive” throughout. For the same compound, the Potency entry in the test with C2A, in the test with CP185, with CP191, with CP192, in the test with CP194 and in the test with CP201 was “inactive” each time. Also, the Potency result in the test with CP203, in the test with CP211, in the test with CP215, with CP217 and in the test on CP237 was “inactive” throughout.
For the compound `Cc1cc(=O)n(-c2ccccc2)n1C`, the activity, negative = inhibition in test [1] (setting [3]) is 5.57% (inactive); in test [1] (setting [4]) it was 10.3% (inactive). Further, the Potency result in the test on 3D7, with 7G8, in the test with AA1029, with AS120, in the test with ATS189 and with ATS95 was “inactive” each time. Also, the Potency entry with C2A, in the test on CP185, with CP191, in the test on CP192, with CP194 and with CP201 was “inactive” in each case. Moreover, the Potency result in the test on CP203, in the test on CP211, with CP215, with CP217 and in the test on CP237 was “inactive” each time.
